# According to PubChem BioAssay AID2018 (Sanford-Burnham Center for Chemical Genomics, 2009):
# The whole screen tested about 1,200 compounds, of which about 600 (50%) were called active. The set was probably picked from earlier hits. The list shows a part of the results. Results with a measured potency or affinity are listed apart. A number with no mark means an inactive call. Rule as the data show it: active = inhibition above about 42%; inactive = the rest.
# Biological target: SUMO-conjugating enzyme UBC9 (Homo sapiens) (UniProt P63279)
# Experiment: SUMOylation inhibitor hit validation, confirmation, SUMOylation inhibitor project, biochemical, AlphaScreen (AID 2018)
# Details: AlphaScreen in vitro SUMOylation assay; at 35 µM; hits give high values
# SUMO-conjugating enzyme UBC9 (Homo sapiens), sequence (P63279 whole entry, looked up): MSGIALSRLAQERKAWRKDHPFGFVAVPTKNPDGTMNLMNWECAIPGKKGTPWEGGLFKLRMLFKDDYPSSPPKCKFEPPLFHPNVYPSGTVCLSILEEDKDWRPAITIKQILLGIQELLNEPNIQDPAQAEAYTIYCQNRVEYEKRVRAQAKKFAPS
row,Compound,inhibition
1,CC(C)c1ccc(NC(=O)C[n+]2ccn(C3=C([O-])c4ccccc4C3=O)c2)cc1,61.2% (active)
2,COc1ccc2nc(NC(=O)CCc3ccc(OC)c(OC)c3)sc2c1,-27%
3,CCCCOc1ccc(CSc2ncn[nH]2)cc1,3.3%
4,O=C(CNc1ccc2ccccc2c1)N/N=C/c1cc2ccccc2nc1Cl,37.3%
5,COc1ccc(CC2S/C(=N/N=C/c3ccccc3O)NC2=O)cc1 (stereo not given),19%
6,CC(=O)c1ccc(NC(=S)Nc2cccc3ccccc23)cc1,7.1%
7,Cc1cc(-c2csc(NC(=O)c3ccc(C#N)cc3)n2)c(C)n1Cc1ccco1,21.4%
8,[O-]/C(=C(\C(=S)Nc1cccc2ccccc12)[n+]1ccccc1)c1ccc(Cl)s1,53.6% (active)
9,Cc1ccc(-c2cc(C(=O)N/N=C/c3ccc([N+](=O)[O-])o3)c3ccccc3n2)o1,30.3%
10,Fc1ccc(-c2nc3cnccn3c2NC2CCCC2)cc1,-43.2%
11,Cc1ncc(CO)c(/C=N/NC(=O)c2cc(O)c(O)c(O)c2)c1O,99.6% (active)
12,Oc1ccc(NC(=S)Nc2ccc(O)cc2)cc1,19.5%
13,COc1ccc2oc(=O)c(/C(C)=N/NC(=O)c3ccncc3)cc2c1,7.3%
14,Cc1[nH]n(-c2ccccc2)c(=O)c1C(c1cccc([N+](=O)[O-])c1)c1c(C)[nH]n(-c2ccccc2)c1=O,79.1% (active)
15,COc1ccccc1Oc1c(C)oc2c(CN3CCN(C)CC3)c(O)ccc2c1=O,7%
16,O=S(=O)(Nc1cc2nc3ccccc3nc2n1Cc1ccccc1)c1ccc(Cl)cc1,102% (active)
17,C=CCOc1c(Cl)cc(CNc2ccc3[nH]c(=O)[nH]c3c2)cc1OC,41.5%
18,Nc1ccc2c(c1)C/C(=C/c1ccco1)C2=O,13.8%
19,Cc1c(CC(=O)N2CCN(C(=O)C3COc4ccccc4O3)CC2)c(=O)oc2c(C)c(O)ccc12 (stereo not given),17.7%
20,CC(=O)NC(=S)Nc1ccc(NC(=S)NC(=O)/C=C/c2ccco2)cc1,7.8%
21,NC(=O)c1ccc(N=C2C(=O)Nc3ccc([N+](=O)[O-])cc32)cc1,102% (active)
22,Fc1ccc(NC(=S)Nc2cccc3ccccc23)cc1,-2.8%
23,CCOC(=O)C1CC(=O)c2cc(OC)c(OC)cc2C1 (stereo not given),12.9%
24,CCOC(=O)N1CCc2c(sc3c2c(=O)n(Cc2ccccc2)c(=O)n3CC(=O)NCCOC)C1,15.2%
25,COn1c(C)c(C)c2c3nonc3ccc21,19.1%

row,Compound,inhibition
1,CCN(CC)C(=O)C1CCCN(C(=O)Nc2ccc3nsnc3c2)C1 (stereo not given),-9%
2,O=C1S/C(=C\C=C\c2ccco2)C(=O)N1c1ccc(O)cc1,40.4%
3,COc1ccccc1NC(=O)Cn1nc(C)n2cccc2c1=O,0.4%
4,CC(C)(C)OC(=O)c1c(N)n(CCCN2CCCC2=O)c2nc3ccccc3nc12,-0.3%
5,O=C(NCc1ccc(F)cc1)C(=O)c1cn(CC(=O)N2CCCC2)c2ccccc12,11.6%
6,CCOc1ccc(N2C(=O)c3ccc(C(=O)OCC(=O)N(CC)C4CCS(=O)(=O)C4)cc3C2=O)cc1 (stereo not given),42.4% (active)
7,C=CCN(CC=C)C(=S)Nc1ccc2nsnc2c1,23.6%
8,COC1=C(Nc2ccccc2)C(=O)c2ccccc2C1=O,93% (active)
9,CCc1ccc2c(c1)C(NC(C)=O)C(=O)N2CCN1CCOCC1 (stereo not given),96.7% (active)
10,Cc1c(N2C(=O)c3ccc4c5c(ccc(c35)C2=O)CC4)c(=O)n(-c2ccccc2)n1C,93.9% (active)
11,CCOC(=O)c1c(-c2ccccc2)oc2ccc(OC(C)C(=O)O)cc12 (stereo not given),-14%
12,N#Cc1cnn2c(-c3ccccc3)ccnc12,3.3%
13,O=C1C2C3C=CC(C3)C2C(=O)N1CNc1ccc(O)cc1 (stereo not given),92.9% (active)
14,CCOc1cc(NC(=S)NCc2ccco2)c(OCC)cc1NC(=O)CC,-0.7%
15,N#Cc1c(N)n(CCOC(=O)c2ccc(Cl)cc2)c2nc3ccccc3nc12,-17.7%
16,CC(=O)c1ccc(NC(=O)Nc2cccnc2)cc1,-7.1%
17,COc1ccc(-n2nc3cc(C)c(N)c(Br)c3n2)cc1,18.3%
18,CCOc1cc2c(C#N)c(N3CCOCC3)nc(N)c2c(N)n1,44.2% (active)
19,Cc1c(C)c2cc(Cl)c(O)c(CN3CCN(C)CC3)c2oc1=O,-1%
20,O=C(NCc1ccccc1)Nc1cccn(Cc2ccccc2F)c1=O,-5%
21,S=c1[nH]nc(-c2cc(-c3ccco3)[nH]n2)n1-c1ccccc1Cl,96.5% (active)
22,C=CCn1c(SCC(=O)N2N=C(c3ccco3)CC2c2ccco2)nnc1-c1ccncc1 (stereo not given),3.2%
23,Fc1ccc(NC(=S)Nc2ccc3nccnc3c2)cc1,25%
24,CC1CCN(Cc2cc(=O)oc3cc(O)c(Cl)cc23)CC1,-10.6%
25,O=c1c(-c2c(O)cc(O)c3c(=O)cc(-c4ccc(O)cc4)oc23)c(-c2ccc(O)cc2)oc2cc(O)cc(O)c12,99.8% (active)

row,Compound,inhibition
1,COc1ccc2c(c1)-c1nc(/N=C/c3cccc(OC)c3O)sc1CC2,28.4%
2,COc1ccc(Br)cc1C1CC(=O)N2CN(Cc3ccccc3)CSC2=C1C#N (stereo not given),29.1%
3,CC(=O)C1C(=O)C=C(c2ccco2)CC1c1ccccc1 (stereo not given),-5.3%
4,Cc1oc2c(c(C)cc3oc(=O)c(CC(=O)NCC(=O)NCC(=O)O)c(C)c32)c1C,-1.1%
5,O=C(CN1C(=O)CSC1=O)Nc1ccc(C(=O)O)cc1,-7.6%
6,O=[N+]([O-])c1cc([N+](=O)[O-])c2nonc2c1Nc1ccc(O)cc1,37.6%
7,COc1ccc(S(=O)(=O)C(C#N)c2nc3ccccc3nc2N2CCC(C)CC2)cc1 (stereo not given),15.7%
8,Cc1cc(=O)n2[nH]c(N)c(N=Nc3ccccc3F)c2n1,12.9%
9,COc1ccc2ccc3c(c2c1)N=C[C@]1(O3)N(C)c2ccccc2C1(C)C,27.7%
10,CC(C)c1ccc(NC(=S)Nc2cccc3ccccc23)cc1,24.3%
11,CN(C)c1cccc2c(S(=O)(=O)Nc3ccccn3)cccc12,69.7% (active)
12,CCOC(=O)C1CCCN(c2cc(NCCCO)c([N+](=O)[O-])c3nonc23)C1 (stereo not given),-6.6%
13,Cc1nnc(Sc2cc(NCCCO)c([N+](=O)[O-])c3nonc23)s1,21.7%
14,C=CCN1C(=O)N(/C=C/C)c2cccc3cccc1c23,-14.9%
15,O=C1C=C(O)c2c(O)cccc2C1=O,43.1% (active)
16,Cc1ccc(NC(=O)Nc2cccn(Cc3c(F)cccc3Cl)c2=O)cc1,14.6%
17,CCOc1ccc(NC(=S)Nc2cccc3ccccc23)cc1,4.4%
18,COc1cc2c(C#N)c(N3CCN(c4ccccc4OC)CC3)nc(N)c2c(N)n1,19.7%
19,N#CC1=C(N)Oc2n[nH]c(-c3cccs3)c2C1c1ccoc1 (stereo not given),24.4%
20,[O-]/C(=C(\C(=S)Nc1cccc2ccccc12)[n+]1cccc(CO)c1)c1ccc(Cl)s1,31.7%
21,Nc1nc(-c2ccco2)c(-c2ccco2)s1,55.9% (active)
22,Cc1cc[n+](-c2[nH]c(=O)sc2/C=N/N=C(\[O-])c2ccncc2)cc1,-9.7%
23,COc1ccc(Cc2n[nH]c(=S)n2NC(=O)Nc2ccc(Cl)c(Cl)c2)cc1,24.4%
24,Cn1c(C(=O)NCC2CCCO2)cc2c(=O)n3ccccc3nc21 (stereo not given),-2.8%
25,Oc1c(C=Nc2cccc3nsnc23)ccc2ccccc12,98% (active)

row,Compound,inhibition
1,CCN(CC)C(=O)COc1ccc2oc(-c3ccco3)cc(=O)c2c1,-1.1%
2,C/C(=C\C(=S)Nc1ccccc1)Nc1cccc2ccccc12,29.8%
3,COc1ccc2c(c1)c(=O)oc1c(C)c(OCc3ccc(C(=O)O)cc3)ccc12,65.5% (active)
4,N#CC1=C(SCC(=O)NC23CC4CC(CC(C4)C2)C3)NC(=O)C(C#N)C12CCCCC2 (stereo not given),-21.2%
5,C#CCOc1ccc(/C=C2/C(=O)N(c3cccc(C(=O)O)c3)N=C2C)cc1OC,55.9% (active)
6,COCCNC(=S)Nc1ccc2nsnc2c1,6.6%
7,Nc1ccc2c(c1)sc1ccccc12,20.5%
8,O=C(O)c1cc2cccc(S(=O)(=O)N3CCOCC3)c2cc1O,-21.6%
9,CC(O)C(=O)N/N=C/c1cccc(Cl)c1Cl (stereo not given),-34.7%
10,O=C(N/N=C/c1ccc(O)cc1O)C(=O)N/N=C/c1ccc(O)cc1O,101% (active)
11,O=C(c1csc(Nc2cccc3ccccc23)n1)N1CCCC1,19.2%
12,CCCCNC(=O)Oc1c(Br)cc2sc(=O)oc2c1Br,88.3% (active)
13,COc1ccc(OC)c(-n2c(-c3cc(-c4ccco4)[nH]n3)n[nH]c2=S)c1,48.4% (active)
14,C/C(=N\NC(=O)c1cc(O)ccc1O)c1cccc(NC(=O)c2ccc(Cl)cc2)c1,94.8% (active)
15,O=[N+]([O-])c1cc(C=Nc2cccc3c(O)cccc23)ccc1Cl,33.8%
16,O=C(NCc1ccccc1)Nc1cccn(Cc2c(F)cccc2Cl)c1=O,-15.7%
17,COc1ccccc1/C=C/CN1CCN(c2ccccc2)CC1,29.6%
18,O=C1C=C(O)CC(c2ccco2)C1 (stereo not given),47.7% (active)
19,CCOC(=O)N1CCC(c2cc(=O)n(-c3ccccc3)[nH]2)CC1,16.1%
20,CC(=O)c1ccc2c(c1)C1C=CCC1C(C(=O)O)N2 (stereo not given),101% (active)
21,Cc1ccc(S(=O)(=O)C(C#N)c2nc3ccccc3nc2N2CCCC2)cc1 (stereo not given),44.2% (active)
22,Brc1ccc(OCCN2CCOCC2)cc1,13.4%
23,COc1ccc(C=Nc2cccc3ncccc23)cc1,16.5%
24,Cc1cc(C)c(S(=O)(=O)/N=C2/C=C(SCC(=O)O)C(=O)c3ccccc32)cc1C,95.8% (active)
25,Nc1ccc2nc(-c3ccccc3)sc2c1,-1.4%
